In assay [1] the target is T1, Aspartate--tRNA(Asp/Asn) ligase (Mycobacterium tuberculosis (strain ATCC 25618 / H37Rv)) (UniProt P9WFW3). Note: in the data most compounds retested in dose-response had high values.
T1 sequence (whole entry): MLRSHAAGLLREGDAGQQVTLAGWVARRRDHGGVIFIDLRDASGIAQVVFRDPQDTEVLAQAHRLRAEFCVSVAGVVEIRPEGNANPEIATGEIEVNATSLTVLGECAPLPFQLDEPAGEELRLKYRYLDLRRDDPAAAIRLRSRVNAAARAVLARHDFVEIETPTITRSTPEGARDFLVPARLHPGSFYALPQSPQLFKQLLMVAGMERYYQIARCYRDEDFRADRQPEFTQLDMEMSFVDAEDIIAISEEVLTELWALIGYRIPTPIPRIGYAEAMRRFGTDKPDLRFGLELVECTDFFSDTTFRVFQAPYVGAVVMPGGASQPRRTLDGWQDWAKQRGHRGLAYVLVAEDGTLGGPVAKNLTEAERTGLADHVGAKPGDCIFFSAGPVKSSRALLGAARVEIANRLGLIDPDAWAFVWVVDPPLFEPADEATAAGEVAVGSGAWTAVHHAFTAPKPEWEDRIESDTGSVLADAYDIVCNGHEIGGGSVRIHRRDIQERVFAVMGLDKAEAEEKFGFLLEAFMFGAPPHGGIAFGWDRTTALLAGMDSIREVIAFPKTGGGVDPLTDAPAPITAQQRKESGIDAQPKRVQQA
Put plainly: Assay for Asp RNA synthetase-1 from Mycobacterium tuberculosis. It counts as functional. Also noted: scale not given: direction of the effect not stated beside the values. The following applies: 30 µM.

The target of assay [2] is Shiga toxin 2 (Escherichia coli O157:H7) (UniProt P09385+P09386). Put plainly: E. coli 0.157:H7 Shiga Toxin SOP - stx2 screening assay. The assay is classed as functional. Also noted: scale not given: direction of the effect not stated beside the values. As to conditions: 30 µM.

On to `CC(NC(=O)NCc1cccnc1N1CCCCC1)c1nccs1` (configuration not stated), for which the Percent Effect was -6.16% in assay [1] and -7.44% in assay [2].

Turning to `CCOc1cccc(CNC(=O)NCC(O)c2cccc(F)c2)c1` (configuration not stated), the Percent Effect is 9.63% in assay [1] and 16.2% in assay [2].

For the compound `CCNC(=O)[C@@H]1C[C@@H](NC(=O)Cc2ccncc2)CN1Cc1ccsc1`, the Percent Effect in assay [1] was -3.17%; in assay [2], -0.12%.

Take `Cc1cnn(CC2CN(Cc3nnc(C4CC4)o3)CCO2)c1` (configuration not stated): the Percent Effect in assay [1] is -2.56%; in assay [2], 24.8%.

`CCC(CC)C(CNC(=O)Nc1cc(C)nn1C)N1CCOCC1` (configuration not stated): the results for the Percent Effect in assay [1] and in assay [2] were -8.48% and -29.4%, respectively.

As to `O=C(CCC1CCN(Cc2ncc[nH]2)CC1)Nc1ccccc1Cl`, the values for the Percent Effect in assay [1] and in assay [2] were 0.166% and -7.7%, respectively.

For `O=C(CSc1ncccn1)N1C[C@H]2CC[C@@H]1CN(Cc1ccncc1)C2`, the Percent Effect in assay [1] was 3.45%; in assay [2], -26.2%.

As for `Cc1noc(C2CCN(C(=O)c3ccc(NC4CC4)nc3)CC2)n1`, the Percent Effect in assay [1] is 1.21%; in assay [2], -7.73%.

On to `O=C(C1CCCc2[nH]ncc21)N1CCCCCC1` (configuration not stated), for which the Percent Effect in assay [1] is -0.324%; in assay [2], 1.51%.

In the case of `CCCNC(=O)NC(=O)CN(CC(C)O)c1ccccc1` (configuration not stated), the Percent Effect in assay [1] was 1.53%; in assay [2], 20.6%.

As for `CNS(=O)(=O)c1ccc(C(=O)NCCNc2ncccn2)cc1`, the Percent Effect in assay [1] was -1.6%; in assay [2], 25.5%.

As to `CCOc1ccnc(N2CCN(C(=O)c3cccnc3O)CC2)n1`, the Percent Effect in assay [1] was -5.14%; in assay [2], 6.95%.

Regarding `Cn1c(C(F)(F)F)nn(CCNC(=O)c2cnc3ccccc3n2)c1=O`, the figures for the Percent Effect in assay [1] and in assay [2] were -7.1% and -21.4%, respectively.

`c1cnnc(N2CCCC(NCc3cn4ccccc4n3)C2)c1` (configuration not stated): the Percent Effect in assay [1] was 2.13%; in assay [2], -114%.

For `Cn1nnc2c1C(COCc1ccccn1)CN(C(=O)c1cccs1)C2` (configuration not stated), the Percent Effect in assay [1] turned out to be 0.388%; in assay [2], 13.7%.

For `Cc1ncsc1C(=O)NC1CCN(CCC(N)=O)CC1`, the Percent Effect was -2.4% in assay [1] and 13.9% in assay [2].

On to `Cc1cccc2c1cnn2CCC(=O)NCC(=O)N(C)C`, for which the results for the Percent Effect in assay [1] and in assay [2] were -1.19% and -22.2%, respectively.

As to `Cn1cnc2c1CCN(Cc1ccc(C(=O)N3CCCC3)cc1)C2`, the Percent Effect is 0.745% in assay [1] and -74.8% in assay [2].

In the case of `CC(NC(=O)NCCCNS(C)(=O)=O)c1ccncc1` (configuration not stated), the Percent Effect in assay [1] was -3.27%; in assay [2], -2.62%.

Consider `CN1CCC(Oc2ccc(NC(=O)c3cccc(Cl)c3)cc2)CC1`, for which the Percent Effect in assay [1] was -0.327%; in assay [2] it was -51%.

In the case of `CN(Cc1cnn(C)c1)C(=O)NCc1csc(Br)c1`, the Percent Effect stood at 4.08% in assay [1] and 32.1% in assay [2].

On to `CCC(CC)c1cc(C(=O)N2CCCC(n3cncn3)C2)on1` (configuration not stated), for which the Percent Effect in assay [1] was -5.51%; in assay [2], -2.33%.

Consider `COc1c(CNC2CCN(c3ncccn3)CC2)c(C(C)C)nn1C`, for which the Percent Effect in assay [1] is -2.81%; in assay [2], 30.1%.

With `COCCNC(=O)[C@H]1C[C@@H]2CCN(c3nncs3)C[C@H]2O1`, the Percent Effect in assay [1] was 1.82%; in assay [2], -18.8%.

As for `Cc1nn(C)c(N(C)C)c1CNCc1ccccc1Cn1cncn1`, the Percent Effect in assay [1] is -4.47%; in assay [2], 10.9%.

For the compound `O=C(O)c1nnn(Cc2cccc(C(F)(F)F)c2)c1-c1cccnc1`, the Percent Effect in assay [1] is -1.36%; in assay [2], -46.6%.

For the compound `O=C(NCC(Cc1cccc(F)c1)N1CCCC1=O)c1cnccn1` (configuration not stated), the Percent Effect in assay [1] was -5.12%; in assay [2], -15.9%.

Turning to `CC(C)Cc1noc(CN2CCN(CCOc3ccc(Cl)cc3)CC2)n1`, the Percent Effect in assay [1] was 0.745%; in assay [2], 10.8%.

In the case of `O=C(CCOc1ccc(Cl)cc1)N1CCN(c2cnccn2)CC1`, the Percent Effect in assay [1] was 0.879%; in assay [2], -12.7%.

In the case of `COCCCNC(=O)CN(C)C(=O)c1cc(C)ccc1O`, the figures for the Percent Effect in assay [1] and in assay [2] were 0.583% and 14.3%, respectively.

For `CCOC(=O)CCCNC(=O)CN1CCN(c2ncccn2)CC1`, the figures for the Percent Effect in assay [1] and in assay [2] were 6.48% and -56.7%, respectively.

With `CCn1cnnc1CNC(=O)N1CCC(C(=O)NC)CC1`, the values for the Percent Effect in assay [1] and in assay [2] were -8.1% and -16.1%, respectively.

With `O=C(NCc1cn2c(n1)CN(CC1CCOCC1)CC2)C1CCC1`, the values for the Percent Effect in assay [1] and in assay [2] were 0.662% and -18.2%, respectively.

As for `COCC(=O)N1CCC2(CC1)COCCN2CCN(C)C`, the figures for the Percent Effect in assay [1] and in assay [2] were 3.2% and -1.86%, respectively.

In the case of `Cc1nn(C)c(Cl)c1CNCc1cccnc1N1CCOCC1`, the Percent Effect in assay [1] was -7.19%; in assay [2], 4.19%.

For `O=C(NCc1ccccc1)c1nnc2ccc(N3CCOCC3)cc2n1`, the Percent Effect was -1.02% in assay [1] and -21.5% in assay [2].

Take `CCc1ccc(CN(CCCn2ccnc2)Cc2ccc(C)s2)o1`: the Percent Effect was 2.1% in assay [1] and -1.1% in assay [2].

As to `CCOCCn1nc(C)cc1C(=O)N1CCOCC(CO)C1` (configuration not stated), the Percent Effect was -1.08% in assay [1] and -28% in assay [2].

For `Cc1c(F)cccc1CN1CCn2nc(CNC(=O)N(C)C)cc2C1`, the Percent Effect is 0.386% in assay [1] and -49.9% in assay [2].

Regarding `Cc1cnn(CC2CCCN2Cc2nc3ccccc3nc2C)c1` (configuration not stated), the Percent Effect in assay [1] is -1.82%; in assay [2], -1.37%.

`O=C(CN1CCCC(Cn2cncn2)C1)NCCOc1ccccc1` (configuration not stated): the Percent Effect in assay [1] is -2.48%; in assay [2], -0.612%.

Consider `COc1ccccc1CC1CCCN(CC(=O)N2CCOCC2)C1` (configuration not stated), for which the values for the Percent Effect in assay [1] and in assay [2] were -1.41% and 16.7%, respectively.

Take `Cc1cnc(C(=O)N2CCCN(Cc3csc(C)n3)CC2)cn1`: the Percent Effect is -0.524% in assay [1] and -41.5% in assay [2].

With `O=C(CC1CCCC1)N1CCCC1c1nc(O)cc(-c2ccccn2)n1` (configuration not stated), the Percent Effect in assay [1] is -2.84%; in assay [2] it was -10.1%.

`O=C1CC[C@H]2[C@H](CCN2C(=O)C2CCCO2)N1Cc1ccncc1` (some centres not stated): the Percent Effect in assay [1] was 3.48%; in assay [2], -64%.

In the case of `CN(C)[C@@H]1CCN(c2ncccn2)[C@H]1Cc1ccncc1`, the figures for the Percent Effect in assay [1] and in assay [2] were 0.268% and -22.4%, respectively.

Turning to `Cc1cc(CNC(=O)N2CCCN(Cc3ccccc3)CC2)no1`, the Percent Effect in assay [1] was -4.23%; in assay [2] it was 9.91%.

Take `CCOC[C@H]1CC[C@H]2[C@H](CCN2C(=O)c2ccncc2F)O1`: the Percent Effect in assay [1] is 5.35%; in assay [2], -0.318%.

With `CC(C)c1nnc2n1CCN(CCCS(=O)(=O)c1ccccc1)C2`, the values for the Percent Effect in assay [1] and in assay [2] were -5.16% and -15.3%, respectively.

For the compound `Cn1ccnc1N1CCN(C(=O)Cc2ccc(F)cc2)CC1`, the Percent Effect is 3.25% in assay [1] and -73% in assay [2].

For `COc1ccccc1CC1CCCN(CC(N)=O)C1` (configuration not stated), the Percent Effect in assay [1] is -3.29%; in assay [2] it was 28.2%.

The values are drawn from ChEMBL document CHEMBL3988442, “University of Dundee, Small-Polar-MMV Screening Library” (2021).
